Measurements from PMC5540273 (PLoS ONE, 2017).

Assays:
Details in all cases: concentration: 1 μM, replicates: in singlicate; n = 1
[1] = test system: FGFR1
[2] = test system: FGFR2
[3] = test system: FGFR3
[4] = test system: FGFR4
[5] = test system: FGR
[6] = test system: FLT1
[7] = test system: FLT3-autoinhibited
[8] = test system: FLT3
[9] = test system: FLT4
[10] = test system: FRK
[11] = test system: FYN
[12] = test system: GAK
[13] = test system: T1, GCN2(Kin.Dom.2,S808G)
T1 construct: gene EIF2AK4

[14] = test system: GRK1
[15] = test system: T2, GRK2
T2 construct: gene ADRBK1

[16] = test system: T3, GRK3
T3 construct: gene ADRBK2

[17] = test system: GRK4
[18] = test system: GRK7
[19] = test system: GSK3A
[20] = test system: GSK3B
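Note: KINOMEscan kinase panel screen.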

## Nc1ncnc2scc(-c3ccc(NC(=O)Cc4cc(F)ccc4F)cc3)c12.O=C(O)C(F)(F)F [SB-731254-M]
[1]
  %Inh: 28%
[2]
  %Inh: 100%
[3]
  %Inh: 0%
[4]
  %Inh: 9%
[5]
  %Inh: 23%
[6]
  %Inh: 90.7%
[7]
  %Inh: 89%
[8]
  %Inh: 94.1%
[9]
  %Inh: 61%
[10]
  %Inh: 0%
[11]
  %Inh: 0%
[12]
  %Inh: 26%
[13]
  %Inh: 19%
[14]
  %Inh: 24%
[15]
  %Inh: 0%
[16]
  %Inh: 0%
[17]
  %Inh: 15%
[18]
  %Inh: 29%
[19]
  %Inh: 3%
[20]
  %Inh: 24%

## CCOc1nccc(-c2c(-c3ccc(F)cc3)ncn2C2CCNCC2)n1 [SB-249175]
[1]
  %Inh: 25%
[2]
  %Inh: 3%
[3]
  %Inh: 11%
[4]
  %Inh: 4%
[5]
  %Inh: 0%
[6]
  %Inh: 18%
[7]
  %Inh: 18%
[8]
  %Inh: 39%
[9]
  %Inh: 2%
[10]
  %Inh: 6%
[11]
  %Inh: 6%
[12]
  %Inh: 8%
[13]
  %Inh: 40%
[14]
  %Inh: 11%
[15]
  %Inh: 3%
[16]
  %Inh: 0%
[17]
  %Inh: 15%
[18]
  %Inh: 14%
[19]
  %Inh: 0%
[20]
  %Inh: 49%

## CN1CCN(Cc2ccc(NC(=O)Nc3ccc(N(C)c4ccnc(Nc5ccc(CS(C)(=O)=O)cc5)n4)cc3)cc2)CC1.Cl [GW827654]
[1]
  %Inh: 5%
[2]
  %Inh: 23%
[3]
  %Inh: 9%
[4]
  %Inh: 0%
[5]
  %Inh: 49%
[6]
  %Inh: 99.8%
[7]
  %Inh: 95.2%
[8]
  %Inh: 99.8%
[9]
  %Inh: 100%
[10]
  %Inh: 84%
[11]
  %Inh: 40%
[12]
  %Inh: 36%
[13]
  %Inh: 17%
[14]
  %Inh: 9%
[15]
  %Inh: 27%
[16]
  %Inh: 21%
[17]
  %Inh: 86%
[18]
  %Inh: 3%
[19]
  %Inh: 4%
[20]
  %Inh: 32%

## O=C(Nc1c(F)cccc1F)c1cc(C(=O)c2ccccc2F)c[nH]1 [GSK1326180]
[1]
  %Inh: 0%
[2]
  %Inh: 0%
[3]
  %Inh: 5%
[4]
  %Inh: 0%
[5]
  %Inh: 0%
[6]
  %Inh: 6%
[7]
  %Inh: 0%
[8]
  %Inh: 1%
[9]
  %Inh: 0%
[10]
  %Inh: 7%
[11]
  %Inh: 0%
[12]
  %Inh: 0%
[13]
  %Inh: 0%
[14]
  %Inh: 0%
[15]
  %Inh: 0%
[16]
  %Inh: 35%
[17]
  %Inh: 0%
[18]
  %Inh: 0%
[19]
  %Inh: 10%
[20]
  %Inh: 1%

## COc1cccc(NC(=O)NCCNc2ccnc(Nc3ccc(F)cc3)n2)c1 [GSK1379879]
[1]
  %Inh: 0%
[2]
  %Inh: 53%
[3]
  %Inh: 2%
[4]
  %Inh: 9%
[5]
  %Inh: 22%
[6]
  %Inh: 15%
[7]
  %Inh: 0%
[8]
  %Inh: 0%
[9]
  %Inh: 0%
[10]
  %Inh: 11%
[11]
  %Inh: 0%
[12]
  %Inh: 0%
[13]
  %Inh: 0%
[14]
  %Inh: 0%
[15]
  %Inh: 0%
[16]
  %Inh: 68%
[17]
  %Inh: 0%
[18]
  %Inh: 0%
[19]
  %Inh: 11%
[20]
  %Inh: 16%
